Only some compounds are listed: those with a hit (about 9.4% of all), similar ones and a draw of the others.
Pf growth 96h: inhibits malaria parasite growth, 96 h | P. falciparum luciferase reporter growth, 96 h | Potency, µM (series often up to 28.7 µM), for the others: at the top dose activity change, negative = inhibition, most hits filed as inhibitors | actives 6.9% (n = 320,000) | AID 504834; also: % is scaled to controls: 0 for no effect and ±100 for the full control effect
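Infected RBCs, 2% Hct / 0.05% parasitemia final; luciferase-reporter P. falciparum; cpd 96 h, 37 C, 5% CO2; luciferase detection reagent; luminescence.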
AMA1 RON2 block: inhibitors of Plasmodium falciparum AMA1-RON2 interaction | AlphaScreen AMA1-biotinylated RON2 peptide binding | Potency, µM (series often up to 58.2 µM), without a hit: top-dose activity change, negative = inhibition, actives largely listed as inhibitors | actives 0.2% (n = 360,000) | AID 720542;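 also: 0% = vehicle wells and -100% = peptide control; nearly all actives have a fitted effect of over 45% in size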
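AMA1 (3D7) with his tag at 25 nM final met compounds first, then biotinylated RON2 peptide at 25 nM; detection used donor plus acceptor beads, 10 µg/mL apiece, read by AlphaScreen after 30 min at room temperature.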
SARS PLpro yeast: inhibitors of SARS-CoV papain-like protease in yeast; S. cerevisiae expressing SARS-CoV PLpro, growth rescue; actives 0.19% (n = 330,000); Potency, µM (titrated, usually from 32.9 µM), for the others: at the highest dose activity, positive = growth rescue, hits mostly activators; calls by dose curve; also: 0% is about no effect; nearly all actives have a fitted effect of over 55% in size
Pf growth 48h: P. falciparum growth inhibition at 48 hours (one generation). Potency, µM (top dose mostly 28.7 µM), for inactives: top-dose activity change, negative = inhibition, actives largely listed as inhibitors. P. falciparum luciferase growth in erythrocytes, 48 h. actives 5.9% (n = 310,000); also: % is scaled to controls: 0 for no effect and ±100 for the full control effect
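Here the parasites carry a stable luciferase gene and grow inside erythrocytes in Albumax-based RPMI medium with compound for one erythrocytic cycle. Activity is scored as loss of luminescent signal.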
* hit, by the source's call; [ ] = another dose, or the depositor's remark. Unless noted, calls follow the shape of the dose curve; as a rule, active = well fitted curve in the direction sought with a large enough effect; inconclusive = small, poorly fitted or top-dose-only effect, or another doubt; inactive = no such curve, though single readings can be large; an effect the other way counts as inactive or inconclusive. Potency is read from the fitted curve at half-maximal effect.

CC(=O)c1c(C)oc2c1cc(NS(=O)(=O)c1ccc(C(=O)O)cc1)c1ccccc12 was read as Pf growth 96h inconclusive, AMA1 RON2 block 20%, SARS PLpro yeast 0% and Pf growth 48h 27%.
Screening COc1ccc(Nc2nc(-c3sc(NC(C)=O)nc3C)cs2)cc1 returned Pf growth 96h 10µM* and SARS PLpro yeast 3.2µM*.
Screening COc1ccc(NC(=O)COc2cccc3c2CCN(Cc2cccnc2)C3=O)c(OC)c1 returned Pf growth 96h 1.3µM*, AMA1 RON2 block 0%, SARS PLpro yeast 0% and Pf growth 48h 5.2µM*.
`CCCc1n(CC(O)COC2CCCCC2)c2ccccc2[n+]1C` (centres undefined) gave Pf growth 96h -2%, AMA1 RON2 block -12%, SARS PLpro yeast 1% and Pf growth 48h 4.1µM*.
CCn1c(O)c(N=Nc2ccc(Cl)c(C(=O)O)c2)c2ccccc21 was read as Pf growth 96h 3%, AMA1 RON2 block 0%, SARS PLpro yeast -2% and Pf growth 48h 0%.
For COc1cc(C=NCC2OCCc3ccccc32)cc(OC)c1 (centres undefined) the results were Pf growth 96h 9.3µM*, AMA1 RON2 block -4%, SARS PLpro yeast 0% and Pf growth 48h 8%.
For c1ccc(OCCN2CCOCC2)cc1 the results were Pf growth 96h inconclusive, AMA1 RON2 block 14µM*, SARS PLpro yeast 3% and Pf growth 48h 1%.
Screening CNC(=O)c1ccc(Nc2nnc(-c3ccc(C)c(S(N)(=O)=O)c3)c3ccccc23)cc1 returned Pf growth 96h 3%, AMA1 RON2 block -8%, SARS PLpro yeast 0% and Pf growth 48h 0%.
For O=[N+]([O-])c1ccc2c(c1N1CCCCC1)=NC1(CCCCC1)[N+]=2[O-] the results were Pf growth 96h 12%, AMA1 RON2 block inconclusive, SARS PLpro yeast -1% and Pf growth 48h 1%.
For CCn1cc(CN2CCN(C)C(CCO)C2)c2ccccc21 (centres undefined) the results were Pf growth 96h 13µM*, AMA1 RON2 block 6%, SARS PLpro yeast -1% and Pf growth 48h 5%.
Cc1cccc(N/C=C(\[N+](=O)[O-])S(=O)(=O)c2ccccc2)c1C was read as Pf growth 96h 24%, AMA1 RON2 block 4%, SARS PLpro yeast 1% and Pf growth 48h 12µM*.
For CC(C)CC(C)NC(=O)c1ccc(C(F)(F)F)cc1 (centres undefined) the results were Pf growth 96h 0%, AMA1 RON2 block 0%, SARS PLpro yeast -1% and Pf growth 48h 43%.
CCCc1nc2ccc(NC(=O)c3ccco3)cc2c(=O)n1Cc1ccc(Cl)cc1 was read as Pf growth 96h inconclusive, AMA1 RON2 block 0%, SARS PLpro yeast 0% and Pf growth 48h 1.3µM*.
O=C(COC(=O)C1CC1)NCc1ccc(Cl)cc1Cl was read as AMA1 RON2 block 6% and SARS PLpro yeast 3%.
`Cc1ccc(Cl)cc1NS(=O)(=O)c1ccc(-n2cccn2)cc1` gave Pf growth 96h 8%, AMA1 RON2 block 10%, SARS PLpro yeast 10% and Pf growth 48h 4%.
For Cc1ccc(CN2CCc3c(OCC(=O)Nc4cccc(C)c4C)cccc3C2=O)cc1 the results were Pf growth 96h inconclusive, SARS PLpro yeast -4% and Pf growth 48h inconclusive.
NCCc1c[nH]c2ccc(OCc3ccccc3)cc12 was read as Pf growth 96h inconclusive, AMA1 RON2 block -1%, SARS PLpro yeast -1% and Pf growth 48h inconclusive.
For COc1ccc(NC(=O)Cn2c(=O)oc3cc(S(=O)(=O)N4CCCC4)ccc32)c(OC)c1 the results were Pf growth 96h 6.6µM*, AMA1 RON2 block 0%, SARS PLpro yeast 8% and Pf growth 48h 3%.
COC(=O)[C@H](Cc1ccccc1)NC(=O)NCc1ccc(S(N)(=O)=O)cc1 was read as AMA1 RON2 block -1%, SARS PLpro yeast 5% and Pf growth 48h 2%.
For Cc1ccc(-n2nnnc2SCC(=O)NCC2(N3CCCCC3)CCCCC2)c(C)c1 the results were Pf growth 96h 7.4µM*, AMA1 RON2 block -6%, SARS PLpro yeast 3% and Pf growth 48h 10µM*.
O=C(O)C1CCN(Cc2ccccn2)CC1 was read as Pf growth 96h 15%, AMA1 RON2 block 12%, SARS PLpro yeast 4% and Pf growth 48h -7%.
Cc1cc(C)cc(OCC(=O)Nc2nc(-c3cccnc3)cs2)c1 was read as Pf growth 96h 15µM*, AMA1 RON2 block -1%, SARS PLpro yeast -6% and Pf growth 48h inconclusive.
`CC(C)c1nc2sc3c(c2c(=O)o1)CCCC3` gave Pf growth 96h 5%, AMA1 RON2 block -3%, SARS PLpro yeast -12% and Pf growth 48h 25%.
`COc1ccc(C2C(C(=O)Nc3cccnc3)=C(C)Nc3nc(-c4cccs4)nn32)cc1` (centres undefined) gave Pf growth 96h inconclusive, AMA1 RON2 block 10%, SARS PLpro yeast 1% and Pf growth 48h 12µM*.
For O=C1c2ccccc2C(=O)N1CC(O)Cn1nnc2ccccc21 (centres undefined) the results were Pf growth 96h 9.3µM*, AMA1 RON2 block -4%, SARS PLpro yeast 5% and Pf growth 48h -3%.
`CC(c1ccccc1)N1CCn2c(nc3cc(NC(=O)c4cccs4)ccc32)C1` (centres undefined) gave AMA1 RON2 block 8%, SARS PLpro yeast -14% and Pf growth 48h inconclusive.
For Cc1nn(CC(O)CN2c3ccccc3Sc3ccccc32)c(C)c1Br (centres undefined) the results were Pf growth 96h 2.6µM*, AMA1 RON2 block inconclusive and SARS PLpro yeast -32%.
`Oc1[nH]c(N=C2N=c3ccccc3=N2)c2ccccc12` gave Pf growth 96h 2.3µM*, AMA1 RON2 block 100%, SARS PLpro yeast 1% and Pf growth 48h -51%.
For CCN(Cc1ccccc1)C(=O)CCNS(=O)(=O)c1cc(Br)cnc1N the results were Pf growth 96h 37%, AMA1 RON2 block -4%, SARS PLpro yeast 11% and Pf growth 48h 13µM*.
COc1ccc(C(=O)NCCNC(=O)c2cnccn2)cc1OC was read as Pf growth 96h -5%, AMA1 RON2 block 7%, SARS PLpro yeast 14% and Pf growth 48h 24%.
Screening COc1ccccc1C1(CC(=O)Nc2nccs2)CCOC(C(C)C)C1 (centres undefined) returned Pf growth 96h 13µM*, AMA1 RON2 block -6%, SARS PLpro yeast -7% and Pf growth 48h inconclusive.

High-throughput results (PubChem BioAssay)
